The source of these data is PubChem BioAssay AID1508600 (Functional Genomics Laboratory (NCATS/FGL), 2020).

Among all 53,000 sequences or so, about 3,700 (7%) were called active. The full list was thinned out, with actives kept by preference. A number with no mark means an inactive call.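 Rule for the calls: active = gene knockdowns whose robust z-score for IL-1 alpha signal is at least 2 or at most -2, so actives lie on both sides; inactive = the rest.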

This assay is described as follows: Components of the Cytosolic LPS Sensing Pathway: Gene Identification via Genome-wide siRNA Screen.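 Note: robust z of the log signal after scaling to non-targeting control siRNA wells of the plate.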 As to conditions: RAW264.7 macrophages, IL-1a HTRF, actives lie on both sides, screened at 100 nM (by protocol), cells primed 5 h with Pam3CSK4 first. The method in brief:
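Read-out: IL-1a HTRF on supernatant, divided by plate negative-control median ×100, log-transformed and converted to robust z-score. Cells were RAW264.7 given 100 nM siRNA, Pam3CSK4-primed 5 hours, then LipidA-transfected 24 hour.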
As to GGAUAUUGAUUGCUUUGUUTT against Uox, the z-score is 1.41. In the case of GGUGUUACAGAUGUACCGATT against Nfkbid, the z-score was 0.0859.

For GGAAGCAAAAUAAAGAAACTT against Myo1e, the z-score was 0.109. For GGAAAAGAAGACCUACACCTT against Ppp1r1c, the z-score is -2.04 (active). With GGCAUAGUUGCUGUUCUCUTT against Slc9a9 the figure was -0.871. The result for GGCGGUUAAUGACAAGAACTT against Sdk2 reads -0.0303; that for GGGCUCACAUUGUACACACTT against Nckap5, 0.525; that for CCAAAGAUGUUAUUGGACCTT against Olfr1152, -1.1. For GCCUGUCCACAUCACUGUATT against Tmem171, the z-score was -0.16.

In the case of GGCAGUGUGUUAGAUUCUUTT against Cts3, the z-score was 2.35 (active). As for GGUAUCAGAGCUGUGUUCUTT against Cpped1, the z-score was -1.48. On to GACGAAUAUCAUCUCACACTT against Olfr875, for which the z-score is 0.901. GGUCAAAGGUGAAGAGAAATT against Chgb: the z-score was 1.43. Regarding GGAGCUUUUGGACCACUUGTT against Tmod1, the z-score is -0.892. As to GGUACACAUGAGACAAUAUTT against Whamm, the z-score is -2.18 (active). Take GCGCUAGAAGGCCAGAUAUTT against Orm3: the z-score is -0.155.

As to CCGCACCAUUCAGCUUUUUTT against Mmgt2, the z-score was 0.446. For GGUUCCUACACGAAAGGAUTT against Eif2b4, the z-score was 0.14. The result for GCCGAACUUCGGAAUUCUGTT against Nf1 reads 2.08 (active); that for GGGAAUGCACUACAACUACTT against Chpf, 1.16; that for CCAUGUUCGGACGUGGUCUTT against Shkbp1, -1.17. The result for CCCGAACCUUAGUAAAUGUTT against Psmd8 reads 0.308; that for GGCUAUGGCUUUUGUAUGUTT against Arpin, -0.0747.

With “GGAGAGACCAGAAUGGUAUTT against Fbxw21”, the z-score is -1.12. With “CCUGAAAGUCGUUUAUCGCTT against Il7r”, the z-score is 2.74 (active). The result for CCAGAGGUCUCUAUUAAGATT against Cad reads -0.0939; that for GCCACCGAACCUAUAAAGCTT against Scd4, 0.265.

For GGACCAGAAACGCAUGCUUTT against Maml3, the z-score was -0.762. The result for GGUACUUCACAAUGGACAGTT against Zcchc9 reads 0.951. Consider CCUAAUCUCUUGUAGGUAUTT against AU018091, for which the z-score was 1.03. On to GGCUCUAUAUCCAGCAGCATT against Srst, for which the z-score is -1.1. Regarding GGAGGUGGUACAAUACACCTT against Gsg1, the z-score is 2.86 (active). The result for “GGCAAAGACGACCUCUCACTT against Vtcn1” reads -1.56. Regarding GCUCACUGCUACAAAUACCTT against Prss2, the z-score is -1.82. Take GGAUGUAUAGGUUCAGCUGTT against Dph2: the z-score was 0.41. With CCUCAUUGAGUUUUGAAGATT against Dtd2, the z-score was -0.329. With CCACUAUGUUCUCUGGAUATT against Llgl1 the figure was -0.218; with CCACACCAGAGGUCUUUGATT against Pde4dip, -1.74. With GGUUCUCUGAUACCCACUCTT against Mgat4e the figure was 0.44; with GGGCUGUUAUUUCAAGAAATT against Galnt13, -0.173. As for GCACGAAGAACCACACAAGTT against Sp110, the z-score is 2.37 (active).

With GGAGGUGAAGCUCAUUGUCTT against Ildr1, the z-score is -0.165. Turning to CCUUUAGGUACCACGAGUGTT against Large2, the z-score is -0.965. GGACCGAUUCCACUUCAAUTT against Crygd: the z-score was 1.46.

As to UAUACCUUAGUGCUGAGGGTT against Olfr736, the z-score is -1.02. As to GCUAAGGACUCAGCAAAACTT against Coq5, the z-score was 0.733. Consider GGAAGUAGCUUAUUGUUCUTT against Polr2b, for which the z-score was -2.69 (active). For GGAACACACCAUCAUCCAGTT against H2-Ea, the z-score was 1.29. Consider CGGGAAAUUUCUAUUGGACTT against Akr1c12, for which the z-score is 0.312. As for GGUUUGUGUCUAAGGAAUUTT against Klhdc7a, the z-score was -0.203. Consider GGGAAGUCCAAAUAACGGATT against Zfp184, for which the z-score was 0.136. With GGAGCGAGAAGCUUUAGAATT against Ubxn1, the z-score is 0.61. GGCAAAUAUUUCCAAGUACTT against Cpq: the z-score is -1.57. Take GGCUGUAAUGAGGACUGAUTT against Ss18l2: the z-score is 3.25 (active). Regarding GCAAAUUCCAGUGAAAGCCTT against Papola, the z-score is 1.12. Consider GGUUUACUUCCCAUACCUGTT against Pold1, for which the z-score is 0.701. In the case of CCGUGGAACUUAAAUAGUUTT against Pard6g, the z-score is 2.66 (active). As for GGAAAAACUGCUAGAUCUATT against As3mt, the z-score was 1.49.

In the case of GGGAAAAACACUUCUCACUTT against Slc35e2, the z-score was -0.238. Consider GGACCUGGAGAAAUUGAAGTT against Nlrp6, for which the z-score is 1.82. Take GGGAGAUAAAAAGUUAAGGTT against Bclaf1: the z-score was 1.38.

Consider GGGUUAAAGCGGUUUACUUTT against Kcng3, for which the z-score is 2.72 (active). Consider GGAUCUAAAGCUUGAACCUTT against Pheta1, for which the z-score is 1.24. As to GGAGAAAGAAAGCAGUUUUTT against 2310067E19Rik, the z-score is 1.55.

For GCCAAAUAUUAUUCCUACATT against Sec63, the z-score was -0.282. Turning to GGAGAAAGAGACGGACAACTT against Fgfr1, the z-score was 2.8 (active). As to GGCAUUAUGAGCAUCUCGGTT against Tnfrsf11a, the z-score is -0.394. GGAGCUUCGUGGAUAAGAGTT against Padi3: the z-score is -1.79.
